# From ChEMBL document CHEMBL1961873, “Compounds: GSK PKIS; Assays: Nanosyn kinase panel” (2012)
# Tests used:
# [1] = biological target: High affinity nerve growth factor receptor (Homo sapiens) (UniProt P04629); conditions: at 1 µM;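 note: each value is the mean percent inhibition of TRKA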
# [2] = biological target: BDNF/NT-3 growth factors receptor (Homo sapiens) (UniProt Q16620); conditions: at 0.1 µM
# [3] = biological target: BDNF/NT-3 growth factors receptor (Homo sapiens) (UniProt Q16620); conditions: at 1 µM
# [4] = biological target: NT-3 growth factor receptor (Homo sapiens) (UniProt Q16288); conditions: at 0.1 µM
# [5] = biological target: NT-3 growth factor receptor (Homo sapiens) (UniProt Q16288); conditions: at 1 µM
# [6] = biological target: T1, Tyrosine-protein kinase TXK (Homo sapiens) (UniProt P42681); conditions: at 0.1 µM
# T1 sequence (whole entry): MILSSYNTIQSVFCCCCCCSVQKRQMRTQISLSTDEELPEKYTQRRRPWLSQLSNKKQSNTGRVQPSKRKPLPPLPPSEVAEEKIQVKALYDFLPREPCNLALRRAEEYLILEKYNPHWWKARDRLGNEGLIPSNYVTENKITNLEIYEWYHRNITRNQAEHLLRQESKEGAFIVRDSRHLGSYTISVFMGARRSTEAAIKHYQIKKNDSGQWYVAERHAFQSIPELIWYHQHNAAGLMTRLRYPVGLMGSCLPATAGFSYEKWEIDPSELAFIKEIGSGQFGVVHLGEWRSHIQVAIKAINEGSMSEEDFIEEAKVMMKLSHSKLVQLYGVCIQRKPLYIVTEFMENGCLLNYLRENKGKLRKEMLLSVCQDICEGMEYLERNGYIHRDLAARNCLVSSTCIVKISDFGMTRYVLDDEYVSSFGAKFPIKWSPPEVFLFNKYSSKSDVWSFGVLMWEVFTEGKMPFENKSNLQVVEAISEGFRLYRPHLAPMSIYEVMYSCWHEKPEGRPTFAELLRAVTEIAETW
# [7] = biological target: T1, Tyrosine-protein kinase TXK (Homo sapiens); conditions: at 1 µM
# [8] = biological target: Non-receptor tyrosine-protein kinase TYK2 (Homo sapiens) (UniProt P29597); conditions: at 0.1 µM;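 note: each value is a mean of the inhibition readings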
# [9] = biological target: T2, Dual specificity protein kinase TTK (Homo sapiens) (UniProt P33981); conditions: at 1 µM;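 note: reported figures are mean TTK inhibition at 1 µM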
# T2 sequence (whole entry): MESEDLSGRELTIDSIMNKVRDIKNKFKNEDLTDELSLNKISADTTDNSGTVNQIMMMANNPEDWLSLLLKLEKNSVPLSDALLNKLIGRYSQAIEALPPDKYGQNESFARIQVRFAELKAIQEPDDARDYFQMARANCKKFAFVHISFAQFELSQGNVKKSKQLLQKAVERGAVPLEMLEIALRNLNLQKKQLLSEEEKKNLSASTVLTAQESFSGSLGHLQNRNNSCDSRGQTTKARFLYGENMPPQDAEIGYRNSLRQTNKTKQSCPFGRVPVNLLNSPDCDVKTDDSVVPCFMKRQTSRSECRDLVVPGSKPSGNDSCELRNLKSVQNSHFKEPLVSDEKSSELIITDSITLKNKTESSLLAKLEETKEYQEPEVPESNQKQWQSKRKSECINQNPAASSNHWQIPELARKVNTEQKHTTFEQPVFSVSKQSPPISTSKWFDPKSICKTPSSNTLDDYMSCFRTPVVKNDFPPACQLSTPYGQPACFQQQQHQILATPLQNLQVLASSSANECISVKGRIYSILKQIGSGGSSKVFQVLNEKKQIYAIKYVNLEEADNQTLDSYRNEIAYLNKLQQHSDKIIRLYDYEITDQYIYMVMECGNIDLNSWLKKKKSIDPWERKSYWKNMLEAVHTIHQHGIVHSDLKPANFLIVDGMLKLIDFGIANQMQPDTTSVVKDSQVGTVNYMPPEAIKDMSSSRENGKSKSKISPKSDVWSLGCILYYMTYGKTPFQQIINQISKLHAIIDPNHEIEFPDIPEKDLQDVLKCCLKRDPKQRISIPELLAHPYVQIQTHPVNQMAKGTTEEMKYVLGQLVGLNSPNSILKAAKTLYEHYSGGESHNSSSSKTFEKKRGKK
# [10] = biological target: T3, Aurora kinase A (Homo sapiens) (UniProt O14965); conditions: at 0.1 µM
# T3 sequence (whole entry): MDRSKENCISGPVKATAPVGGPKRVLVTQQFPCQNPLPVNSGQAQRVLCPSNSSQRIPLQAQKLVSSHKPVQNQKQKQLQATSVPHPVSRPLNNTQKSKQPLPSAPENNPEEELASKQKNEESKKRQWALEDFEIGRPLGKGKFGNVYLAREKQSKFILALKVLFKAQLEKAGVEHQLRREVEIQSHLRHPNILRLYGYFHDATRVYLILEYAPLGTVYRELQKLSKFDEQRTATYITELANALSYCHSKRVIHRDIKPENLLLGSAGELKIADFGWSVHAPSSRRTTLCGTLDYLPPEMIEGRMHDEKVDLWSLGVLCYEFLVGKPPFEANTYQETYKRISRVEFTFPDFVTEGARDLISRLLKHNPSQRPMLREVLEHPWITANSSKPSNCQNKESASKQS
# [11] = biological target: T3, Aurora kinase A (Homo sapiens); conditions: at 1 µM
# [12] = biological target: Aurora kinase B (Homo sapiens) (UniProt Q96GD4); conditions: at 0.1 µM
# [13] = biological target: Aurora kinase B (Homo sapiens) (UniProt Q96GD4); conditions: at 1 µM
# [14] = biological target: T4, Aurora kinase C (Homo sapiens) (UniProt Q9UQB9); conditions: at 0.1 µM
# T4 sequence (whole entry): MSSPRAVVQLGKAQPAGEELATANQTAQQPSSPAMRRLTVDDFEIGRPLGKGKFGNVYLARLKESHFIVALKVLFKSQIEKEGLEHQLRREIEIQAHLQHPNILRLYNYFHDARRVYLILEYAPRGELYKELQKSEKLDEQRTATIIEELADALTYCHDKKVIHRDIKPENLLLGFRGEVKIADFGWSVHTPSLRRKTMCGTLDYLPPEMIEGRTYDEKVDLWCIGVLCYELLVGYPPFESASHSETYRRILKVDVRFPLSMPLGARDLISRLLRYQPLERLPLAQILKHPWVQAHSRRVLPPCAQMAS
# [15] = biological target: T4, Aurora kinase C (Homo sapiens); conditions: at 1 µM
# [16] = biological target: Serine/threonine-protein kinase 10 (Homo sapiens) (UniProt O94804); conditions: at 0.1 µM
# [17] = biological target: Serine/threonine-protein kinase 10 (Homo sapiens) (UniProt O94804); conditions: at 1 µM
# [18] = biological target: T5, Mitogen-activated protein kinase kinase kinase kinase 2 (Homo sapiens) (UniProt Q12851); conditions: at 0.1 µM
# T5 sequence (whole entry): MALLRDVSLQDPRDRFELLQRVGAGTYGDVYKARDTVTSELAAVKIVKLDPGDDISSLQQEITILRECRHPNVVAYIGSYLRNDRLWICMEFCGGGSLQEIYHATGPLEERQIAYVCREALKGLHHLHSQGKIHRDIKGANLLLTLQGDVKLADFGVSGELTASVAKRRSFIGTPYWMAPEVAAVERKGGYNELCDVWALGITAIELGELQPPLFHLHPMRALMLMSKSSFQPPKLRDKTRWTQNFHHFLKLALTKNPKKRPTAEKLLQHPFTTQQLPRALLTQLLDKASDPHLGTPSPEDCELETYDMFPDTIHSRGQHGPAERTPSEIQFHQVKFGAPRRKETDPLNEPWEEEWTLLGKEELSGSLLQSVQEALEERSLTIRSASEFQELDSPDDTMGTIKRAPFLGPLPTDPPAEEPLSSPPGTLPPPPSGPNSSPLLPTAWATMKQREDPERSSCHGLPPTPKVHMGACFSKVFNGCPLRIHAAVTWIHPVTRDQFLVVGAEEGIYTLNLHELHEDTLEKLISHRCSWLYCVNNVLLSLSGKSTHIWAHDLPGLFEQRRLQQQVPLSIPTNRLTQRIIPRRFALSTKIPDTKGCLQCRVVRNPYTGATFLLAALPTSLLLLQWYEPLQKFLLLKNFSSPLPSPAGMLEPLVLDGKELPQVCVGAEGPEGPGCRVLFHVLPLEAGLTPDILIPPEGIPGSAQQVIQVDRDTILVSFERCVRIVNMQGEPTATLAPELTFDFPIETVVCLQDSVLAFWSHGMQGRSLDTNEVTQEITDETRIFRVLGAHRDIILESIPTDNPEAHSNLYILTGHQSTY
# [19] = biological target: T5, Mitogen-activated protein kinase kinase kinase kinase 2 (Homo sapiens); conditions: at 1 µM
# [20] = biological target: Mitogen-activated protein kinase kinase kinase kinase 4 (Homo sapiens) (UniProt O95819); conditions: at 0.1 µM
# Mitogen-activated protein kinase kinase kinase kinase 4 (Homo sapiens), sequence (O95819 2-1239 limits assumed): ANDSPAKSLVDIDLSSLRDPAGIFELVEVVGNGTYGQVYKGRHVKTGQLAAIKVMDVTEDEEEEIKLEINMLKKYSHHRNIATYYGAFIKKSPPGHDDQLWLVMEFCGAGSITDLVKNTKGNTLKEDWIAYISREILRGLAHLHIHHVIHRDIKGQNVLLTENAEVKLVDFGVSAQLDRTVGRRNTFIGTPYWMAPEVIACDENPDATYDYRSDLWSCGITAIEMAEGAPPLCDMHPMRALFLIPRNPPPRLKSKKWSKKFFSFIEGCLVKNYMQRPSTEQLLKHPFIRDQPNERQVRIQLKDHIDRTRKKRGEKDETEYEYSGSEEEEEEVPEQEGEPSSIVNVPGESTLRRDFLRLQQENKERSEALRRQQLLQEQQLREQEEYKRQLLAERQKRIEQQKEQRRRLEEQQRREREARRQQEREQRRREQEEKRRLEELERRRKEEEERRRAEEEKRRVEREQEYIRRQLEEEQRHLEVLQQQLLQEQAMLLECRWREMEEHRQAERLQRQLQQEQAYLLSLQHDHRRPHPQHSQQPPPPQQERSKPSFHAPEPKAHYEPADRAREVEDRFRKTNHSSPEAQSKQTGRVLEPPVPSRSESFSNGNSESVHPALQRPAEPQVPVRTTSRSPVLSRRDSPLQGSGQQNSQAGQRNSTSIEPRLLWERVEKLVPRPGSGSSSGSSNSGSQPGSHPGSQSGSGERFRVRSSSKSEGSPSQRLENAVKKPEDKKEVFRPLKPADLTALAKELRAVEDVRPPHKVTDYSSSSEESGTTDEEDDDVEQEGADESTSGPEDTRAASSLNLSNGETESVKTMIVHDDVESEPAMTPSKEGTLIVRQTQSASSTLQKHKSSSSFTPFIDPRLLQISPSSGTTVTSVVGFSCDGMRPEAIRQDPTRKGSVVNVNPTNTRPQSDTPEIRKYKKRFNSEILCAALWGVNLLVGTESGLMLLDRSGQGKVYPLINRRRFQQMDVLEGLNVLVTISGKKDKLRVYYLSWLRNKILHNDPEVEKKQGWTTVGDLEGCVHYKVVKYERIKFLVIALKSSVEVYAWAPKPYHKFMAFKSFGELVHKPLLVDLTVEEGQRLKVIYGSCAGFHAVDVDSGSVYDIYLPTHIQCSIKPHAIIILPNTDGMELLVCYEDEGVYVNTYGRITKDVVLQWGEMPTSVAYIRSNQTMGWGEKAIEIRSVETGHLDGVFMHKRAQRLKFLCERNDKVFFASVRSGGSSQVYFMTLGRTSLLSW
# NT-3 growth factor receptor (Homo sapiens), sequence (Q16288 32-839 limits assumed): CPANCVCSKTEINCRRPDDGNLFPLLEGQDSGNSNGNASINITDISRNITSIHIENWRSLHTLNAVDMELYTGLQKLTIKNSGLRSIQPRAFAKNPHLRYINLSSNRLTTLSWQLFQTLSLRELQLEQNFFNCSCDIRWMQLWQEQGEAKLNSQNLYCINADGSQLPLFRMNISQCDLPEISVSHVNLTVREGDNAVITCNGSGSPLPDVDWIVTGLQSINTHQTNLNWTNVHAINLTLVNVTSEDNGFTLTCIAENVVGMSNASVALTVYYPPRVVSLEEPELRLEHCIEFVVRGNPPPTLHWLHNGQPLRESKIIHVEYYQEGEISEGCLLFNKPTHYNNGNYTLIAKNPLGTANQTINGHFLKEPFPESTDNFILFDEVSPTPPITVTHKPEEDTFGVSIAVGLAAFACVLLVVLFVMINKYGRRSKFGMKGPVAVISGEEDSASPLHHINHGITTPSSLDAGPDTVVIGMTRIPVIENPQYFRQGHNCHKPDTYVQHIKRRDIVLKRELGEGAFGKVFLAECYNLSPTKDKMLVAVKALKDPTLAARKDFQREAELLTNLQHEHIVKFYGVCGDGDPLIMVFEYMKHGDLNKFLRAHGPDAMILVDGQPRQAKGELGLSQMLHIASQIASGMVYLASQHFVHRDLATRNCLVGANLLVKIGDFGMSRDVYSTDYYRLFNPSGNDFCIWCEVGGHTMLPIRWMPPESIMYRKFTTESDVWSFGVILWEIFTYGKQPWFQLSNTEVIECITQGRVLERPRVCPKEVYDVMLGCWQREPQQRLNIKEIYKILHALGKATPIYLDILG
# High affinity nerve growth factor receptor (Homo sapiens), sequence (P04629 33-796 limits assumed): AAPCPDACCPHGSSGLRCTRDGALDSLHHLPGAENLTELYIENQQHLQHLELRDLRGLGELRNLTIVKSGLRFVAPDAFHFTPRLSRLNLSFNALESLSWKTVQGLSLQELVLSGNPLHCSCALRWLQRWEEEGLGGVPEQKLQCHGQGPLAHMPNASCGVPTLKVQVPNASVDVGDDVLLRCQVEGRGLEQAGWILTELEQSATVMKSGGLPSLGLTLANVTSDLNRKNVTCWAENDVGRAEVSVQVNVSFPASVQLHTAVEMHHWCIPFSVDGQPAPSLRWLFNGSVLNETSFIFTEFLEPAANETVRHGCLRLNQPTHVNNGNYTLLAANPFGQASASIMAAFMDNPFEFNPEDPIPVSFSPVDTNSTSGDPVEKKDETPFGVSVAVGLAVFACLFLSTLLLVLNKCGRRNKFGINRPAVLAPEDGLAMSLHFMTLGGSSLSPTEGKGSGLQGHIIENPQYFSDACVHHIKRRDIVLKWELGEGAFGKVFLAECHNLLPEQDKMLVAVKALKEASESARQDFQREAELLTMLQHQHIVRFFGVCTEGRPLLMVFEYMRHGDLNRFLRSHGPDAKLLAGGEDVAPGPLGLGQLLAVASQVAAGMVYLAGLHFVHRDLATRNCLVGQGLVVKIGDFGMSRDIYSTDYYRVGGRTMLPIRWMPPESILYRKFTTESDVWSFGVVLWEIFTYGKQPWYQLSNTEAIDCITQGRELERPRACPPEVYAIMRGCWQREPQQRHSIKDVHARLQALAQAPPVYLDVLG
# Aurora kinase B (Homo sapiens), sequence (Q96GD4 whole entry): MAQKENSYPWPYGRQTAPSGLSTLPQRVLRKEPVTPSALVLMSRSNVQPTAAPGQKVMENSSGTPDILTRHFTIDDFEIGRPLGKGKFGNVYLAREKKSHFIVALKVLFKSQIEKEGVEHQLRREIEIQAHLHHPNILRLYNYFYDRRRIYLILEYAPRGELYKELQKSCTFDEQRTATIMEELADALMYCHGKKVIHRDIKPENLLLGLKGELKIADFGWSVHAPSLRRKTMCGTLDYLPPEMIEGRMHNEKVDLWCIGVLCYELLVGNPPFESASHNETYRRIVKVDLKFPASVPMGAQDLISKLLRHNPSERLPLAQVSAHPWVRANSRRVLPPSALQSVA
# Serine/threonine-protein kinase 10 (Homo sapiens), sequence (O94804 whole entry, looked up): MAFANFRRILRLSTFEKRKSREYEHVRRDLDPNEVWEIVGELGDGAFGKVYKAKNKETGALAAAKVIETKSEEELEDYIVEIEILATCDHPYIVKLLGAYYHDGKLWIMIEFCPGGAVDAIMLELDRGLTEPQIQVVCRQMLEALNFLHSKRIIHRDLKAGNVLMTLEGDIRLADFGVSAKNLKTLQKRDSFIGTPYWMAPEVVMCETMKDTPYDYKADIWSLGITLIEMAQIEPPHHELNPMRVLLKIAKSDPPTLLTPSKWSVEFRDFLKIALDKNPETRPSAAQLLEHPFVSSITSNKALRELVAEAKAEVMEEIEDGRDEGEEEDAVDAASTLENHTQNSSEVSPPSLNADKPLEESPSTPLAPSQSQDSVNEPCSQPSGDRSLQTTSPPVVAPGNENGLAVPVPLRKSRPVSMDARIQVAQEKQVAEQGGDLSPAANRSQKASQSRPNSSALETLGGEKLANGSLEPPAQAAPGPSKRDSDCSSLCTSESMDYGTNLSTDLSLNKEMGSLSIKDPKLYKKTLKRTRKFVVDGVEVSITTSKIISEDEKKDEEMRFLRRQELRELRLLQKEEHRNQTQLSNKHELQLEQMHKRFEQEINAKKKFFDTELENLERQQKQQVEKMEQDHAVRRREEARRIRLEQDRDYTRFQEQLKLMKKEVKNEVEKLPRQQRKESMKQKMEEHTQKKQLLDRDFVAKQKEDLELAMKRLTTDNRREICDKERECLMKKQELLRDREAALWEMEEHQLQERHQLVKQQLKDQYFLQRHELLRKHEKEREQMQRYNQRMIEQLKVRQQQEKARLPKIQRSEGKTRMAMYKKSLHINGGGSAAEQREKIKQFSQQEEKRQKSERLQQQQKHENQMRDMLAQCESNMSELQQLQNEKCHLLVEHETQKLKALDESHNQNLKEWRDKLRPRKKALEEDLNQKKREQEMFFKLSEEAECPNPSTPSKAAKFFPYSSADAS
# BDNF/NT-3 growth factors receptor (Homo sapiens), sequence (Q16620 32-822 limits assumed): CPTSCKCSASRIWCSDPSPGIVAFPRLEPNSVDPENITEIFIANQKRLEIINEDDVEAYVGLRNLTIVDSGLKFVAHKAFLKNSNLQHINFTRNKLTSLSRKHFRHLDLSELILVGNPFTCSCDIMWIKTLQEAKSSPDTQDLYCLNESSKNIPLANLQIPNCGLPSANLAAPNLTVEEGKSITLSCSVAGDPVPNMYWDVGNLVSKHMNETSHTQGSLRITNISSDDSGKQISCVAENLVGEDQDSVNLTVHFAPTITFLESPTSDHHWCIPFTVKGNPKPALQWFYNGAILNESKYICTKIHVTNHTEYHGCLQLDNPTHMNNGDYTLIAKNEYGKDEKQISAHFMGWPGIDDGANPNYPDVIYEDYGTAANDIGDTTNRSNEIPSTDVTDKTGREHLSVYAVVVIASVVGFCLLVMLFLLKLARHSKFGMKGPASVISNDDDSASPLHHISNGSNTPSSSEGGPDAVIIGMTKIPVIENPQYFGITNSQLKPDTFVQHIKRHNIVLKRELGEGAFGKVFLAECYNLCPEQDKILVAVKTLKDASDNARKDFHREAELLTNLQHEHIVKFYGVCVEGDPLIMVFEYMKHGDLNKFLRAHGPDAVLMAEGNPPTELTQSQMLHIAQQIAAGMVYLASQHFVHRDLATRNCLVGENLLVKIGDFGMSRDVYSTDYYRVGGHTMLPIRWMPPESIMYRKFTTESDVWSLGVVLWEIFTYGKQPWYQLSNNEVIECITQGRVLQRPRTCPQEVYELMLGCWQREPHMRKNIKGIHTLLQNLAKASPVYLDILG
Compound,inhibition [1] [%],inhibition [2] [%],inhibition [3] [%],inhibition [4] [%],inhibition [5] [%],inhibition [6] [%],inhibition [7] [%],inhibition [8] [%],inhibition [9] [%],inhibition [10] [%],inhibition [11] [%],inhibition [12] [%],inhibition [13] [%],inhibition [14] [%],inhibition [15] [%],inhibition [16] [%],inhibition [17] [%],inhibition [18] [%],inhibition [19] [%],inhibition [20] [%]
CN(C)c1cc2c(Nc3ccc4nc(Cc5ccccc5)[nH]c4c3)ncnc2cn1,3.31,3.89,2.87,3.93,4.24,8.4,13.7,-8.04,32.2,3.28,11.5,6.09,27.4,5.94,40.3,6.78,14.4,1.35,2.07,7.88
COc1cc2ncn(-c3cc(O[C@@H](C)c4ccccc4Cl)c(C(N)=O)s3)c2cc1OC,6.09,5.59,18.6,6.76,32.5,-1.39,5.82,-2.87,9.98,4.95,18.1,8.64,38.8,8,49.3,54,79.5,6.14,20.2,5.91
COc1cc2c(cc1Nc1nc(N3CCc4ccccc43)c3cc[nH]c3n1)N(C(=O)CN(C)C)CC2,3.52,-0.87,2.75,-1.19,5.17,4.42,7.54,-1.57,25.1,1.58,2.61,0.77,3.08,0.6,8.2,1.91,1.24,0.88,3.15,1.37
NC(=O)c1cccc(Nc2nccc(Nc3cccc4[nH]ncc34)n2)c1,6.83,0.06,14.1,1.25,12.9,15.8,55.1,4.66,9.28,36.4,96.8,24.5,73.7,39.2,100,-1.55,31.9,2.55,24.3,2.67
Cc1cc(O)cc(C)c1/C=C/c1cncc(-c2nn[nH]n2)c1,3.5,3.7,3.06,3.61,8.05,5.73,45.3,-2.89,11.1,-1.67,-0.41,-2.87,1.12,-3.31,-0.15,5.3,39.7,1.25,5.33,8.4
Nc1ncnc2occ(-c3ccc(NC(=O)Nc4cccc(C(F)(F)F)c4)cc3)c12,96.5,59.4,91.1,58.9,88.9,-1.65,5.17,-3.69,18.1,9.27,60.4,30.7,66.7,42.5,88.8,26.4,67.9,28.7,59.2,2.65
Nc1nc(-c2ccc3c(c2)C(=Cc2cc(Br)c(O)c(Br)c2)C(=O)N3)cs1,2.45,1.16,9.18,2.62,16.6,-0.27,0.27,1.72,-0.27,-1.16,29.2,1.57,6.47,-0.77,9.45,2.74,6.29,1.39,5.61,24.6
CCn1c(-c2nonc2N)nc2c(C#CC(C)(C)O)nc(OC[C@@H](N)c3ccccc3)cc21,1.12,-1.96,0.07,-1.23,3.35,6.5,5.38,2.72,1.66,1.81,11.7,2.1,7.36,4.3,-0.02,-0.81,7.62,0.61,8.96,1.21
Cc1cccc(-c2n[nH]cc2-c2ccc3ncccc3n2)n1,-0.2,-0.22,0.79,0.22,-0.92,1.27,2.32,-0.15,3.31,2.76,2.37,-1.18,4.2,0.3,-2.95,3.36,7.9,1.72,0.72,5.33
CCCN1CCC=C(c2ccc(Nc3nc(Nc4ccccc4C(N)=O)c4cc[nH]c4n3)c(C)c2)C1,6.59,3.01,6.47,2.46,3.13,6.59,13.1,-5.21,70.7,6.15,32.6,5.03,12.8,1.85,13.7,8.52,14.9,6.05,35.5,19.2
COC(=O)Nc1nc2cc(Oc3cccc(NC(=O)Nc4cc(C(F)(F)F)ccc4F)c3)ccc2[nH]1,-0.96,-0.54,2.43,-0.83,5.81,2.14,2.8,1.53,0.75,1.04,1.22,-1.59,-0.29,0.03,4.29,4.04,12.5,1.34,3.06,3.21
NC(=O)c1ccc(-c2nc(-c3ccccn3)c(-c3ccc4c(c3)OCO4)[nH]2)cc1,3.43,1.54,0.41,0.44,1.77,2.18,3.28,-4.13,3.14,1.85,3.93,4.83,4.45,1.68,-2.72,6.27,3.54,0.64,2.35,1.99
CCc1cccc(NC(=O)Nc2ccc(Oc3ccc4nc(NC(=O)OC)[nH]c4c3)cc2)c1,43.7,21.4,30.7,20.4,30.3,2.03,5.13,-5.85,6.45,2.16,8.38,7.89,15.6,10.3,37.5,46.8,57.8,1.82,5.21,1.49
